The campaign covered roughly 1,300 compounds. About 140 (11%) were called active. How the calls were made is not given here. These entries were drawn from the full list. Entries with a potency or affinity are not part of this list.

Experimental findings from PubChem BioAssay AID1421 (Emory University Molecular Libraries Screening Center, 2008) are described below.

This assay deals with Prostaglandin E2 receptor EP2 subtype (Homo sapiens) (UniProt P43116). Description: EP2 receptor modulators, dose response, cell-based, human EP2, PGE2 EC50 shift (AID 1421). The conditions noted are these: EP2-expressing cells, PGE2 EC50 shift by compound; at 20 µM.
Chain of Prostaglandin E2 receptor EP2 subtype (Homo sapiens) (P43116 whole entry, looked up): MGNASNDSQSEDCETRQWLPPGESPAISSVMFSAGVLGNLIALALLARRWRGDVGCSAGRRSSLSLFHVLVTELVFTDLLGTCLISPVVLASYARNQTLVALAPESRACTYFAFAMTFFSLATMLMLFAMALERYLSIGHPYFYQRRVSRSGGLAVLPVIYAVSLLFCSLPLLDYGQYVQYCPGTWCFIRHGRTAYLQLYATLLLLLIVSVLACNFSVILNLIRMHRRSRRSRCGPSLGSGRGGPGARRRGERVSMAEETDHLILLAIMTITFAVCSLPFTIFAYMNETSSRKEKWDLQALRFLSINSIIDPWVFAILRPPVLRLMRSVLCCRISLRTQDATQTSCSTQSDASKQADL
For the compound `CCOC(=O)c1c(-c2cccs2)csc1NC(=O)CN1CCOCC1`, the PGE2 EC50 with compound is 2.48 nM (inactive). As for `CCCC/C(=N\NC(=O)c1ccc(Br)o1)c1ccccc1`, the figure is 0.6 nM (inactive); as for `COc1cc2cc(Br)cc(Br)c2nc1C`, 1.2 nM (inactive).

For the compound `CCC1CCc2c(sc3ncnc(N4CCOCC4)c23)C1` (centres undefined), the PGE2 EC50 with compound was 0.42 nM (inactive). As for `Cc1sc(NC(=O)c2cccs2)c(C(=O)OC(C)C)c1C`, the figure is 0.27 nM (inactive); as for `CCOC(=O)c1c(NC(=O)c2cccs2)sc2c1CCCC2`, 0.75 nM (inactive). Consider `N#CCSc1nc2ccccc2c(=O)n1C1CCCCC1`, for which the PGE2 EC50 with compound is 0.68 nM (inactive). As for `O=C(OCc1ccc(Cl)cc1)c1ccccc1C(=O)c1ccccc1`, the figure is 0.41 nM (inactive); as for `O=C(c1ccccc1)N1N=C(c2ccccc2)CC1c1ccccc1O` (centres undefined), 0.27 nM (inactive).

With `O=C(Nc1nc(-c2cccs2)c(-c2ccccc2)s1)c1ccco1`, the PGE2 EC50 with compound is 0.72 nM (inactive). Turning to `COc1ccc(-c2nc(NC(C)=O)sc2-c2ccc(OC)cc2)cc1`, the PGE2 EC50 with compound was 0.57 nM (inactive). As for `CCCCCOC(=O)c1[nH]c2c(c1C)C(=O)C(C(=O)OC)C(C)C2` (centres undefined), the figure is 0.88 nM (inactive); as for `Nc1cccc(OCc2nc(N)nc(N)c2-c2ccc(Cl)cc2)c1`, 0.92 nM (inactive); as for `CCc1c(-c2n[nH]c(=S)n2Cc2ccccc2)csc1C`, 0.32 nM (inactive).

As to `C=CCOc1nc(-c2ccncc2)nc2ccccc12`, the PGE2 EC50 with compound was 0.27 nM (inactive). As for `CCOC(=O)CN(C(=O)CSc1nnc(Cc2ccccc2)n1-c1ccc(C)cc1)c1ccccc1`, the figure is 0.47 nM (inactive). As to `Cc1ccc(C)c(CN2C(=O)C(C)Oc3ccc(C)cc32)c1` (centres undefined), the PGE2 EC50 with compound was 0.3 nM (inactive). As for `CCOc1nc(-c2ccccc2O)nc2ccccc12`, the PGE2 EC50 with compound was 0.32 nM (inactive).

Turning to `Oc1ccccc1-c1nc(N2CCCC2)c2ccccc2n1`, the PGE2 EC50 with compound was 0.3 nM (inactive). As for `CCCC(=O)Nc1ccccc1Sc1ncnc2scc(-c3ccccc3)c12`, the figure is 0.74 nM (inactive); as for `CCCCC(CC)CN1CN(CC(CC)CCCC)CC(C)(N)C1` (centres undefined), 0.75 nM (inactive); as for `OCCCNc1nc(-c2ccc(Br)cc2)nnc1-c1ccc(Cl)cc1`, 1.43 nM (inactive). As for `COc1ccc(-n2c(COc3cccc4ccccc34)nnc2SCC#N)cc1`, the figure is 0.49 nM (inactive); as for `NCCc1c(-c2ccccc2)n(-c2ccccc2)c2ccccc12`, 0.41 nM (inactive).

As for `FC(F)(F)c1cccc(/C=N/NC(=S)NC2CCCCC2)c1`, the PGE2 EC50 with compound is 4.2 nM (inactive). `O=C(CC(Sc1ccccc1)c1cccs1)c1ccco1` (centres undefined): the PGE2 EC50 with compound is 0.41 nM (inactive). As for `CCn1c2ccccc2c2cc([N+](=O)[O-])ccc21`, the figure is 0.38 nM (inactive); as for `CCn1c2ccccc2c2nc3ccccc3nc21`, 0.63 nM (inactive). On to `CC(C)n1c2ccccc2c2nc3ccccc3nc21`, for which the PGE2 EC50 with compound is 0.41 nM (inactive).
